From PubChem BioAssay AID686979 (National Center for Advancing Translational Sciences (NCATS), 2013)
Among all 420,000 compounds or so, about 50,000 (12%) were called active. Not shown: some 26% with an inconclusive outcome. The list comes from a sample in which actives are over-represented; it also holds similar structures and randomly drawn compounds. A number with no mark means an inactive call. The call rests on the fitted dose curve; in most records, active means well fitted inhibition curve with a large enough effect; inconclusive means small, poorly fitted or top-dose-only effect; inactive means flat fitted curve, though single readings scatter.

experiment: qHTS for Inhibitors of human tyrosyl-DNA phosphodiesterase 1 (TDP1): qHTS in cells in presence of CPT; conditions: chicken DT40 Tdp1-/-;hTDP1 cells + 20 nM CPT, ATP luminescence, 48 h; series mostly up to 46.2 µM; activity change, negative = growth inhibition: at the top concentration; further: nearly all actives have a fitted effect of over 55% in size
Method in brief: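 Chicken DT40 Tdp1-/- cells stably complemented with human TDP1 were seeded at 400 cells/well in medium containing 20 nM camptothecin, exposed to pin-transferred compounds, and grown at 37 °C for at least 48 hr. Viability was read as ATP luminescence.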
On the % scale 0 is the no-effect control and ±100 the full control effect; potency means the concentration at half of the fitted maximal effect.

Compound | activity change, negative = growth inhibition [%] | Potency
CC(=O)N1CCN(S(=O)(=O)c2cccc(C(=O)NC3CCC(C)CC3)c2)CC1 (stereo not drawn) | 0.375 | –
CN(c1ccccc1)S(=O)(=O)c1cccc(C(=O)NNC(=O)c2ccncc2)c1 | -10.2 | –
COc1ccc(OCC(=O)Nc2ccc(NC(=O)c3ccco3)c(C)c2)cc1 | -2.05 | –
CCOc1ccc2c(=O)c(-c3ccc4c(c3)OCCCO4)c(C)oc2c1 | – | 18.4 µM (active)
Cc1ccc(S(=O)(=O)Nc2nc(N)n(-c3ccccc3)n2)cc1 | 1.91 | –
CCC(C)NC(=O)C1c2ccccc2C(=O)N1Cc1ccccc1 (stereo not drawn) | -9.45 | –
O=C(c1nnc(-c2ccc(Cl)cc2)o1)C1CCCC1 | 3.3 | –
CSc1nnc(-c2ccc(C(F)(F)F)cn2)o1 | 20.6 | –
CSc1nc(-c2ccc(F)cc2)nc2c1Cc1c(CO)cnc(C)c1O2 | 7.44 | –
Cc1cc(O)c(Sc2ccccc2)c(=O)o1 | 4.82 | –
COc1ccc(C(=O)Nc2c(N)nc(SCC(=O)Nc3ccc(C(C)=O)cc3)[nH]c2=O)cc1 | -4.08 | –
CC(=O)c1ccc(N2CCN(CC(=O)Nc3ccccc3N3CCOCC3)CC2)cc1 | – | 14.6 µM (active)
Cc1cc(C)c(NC(=O)CN2CCOCCOCCOCCOCC2)c(C)c1 | 4.44 | –
O=C(CO/N=C/c1ccccc1O)NNC(=O)c1ccccc1Cl | – | 0.461 µM (active)
COc1cc(C(C(=O)NC2CCCC2)N(Cc2ccccc2)C(=O)c2snc(C(N)=O)c2N)ccc1O (stereo not drawn) | -13.6 | –
O=C(O)CSc1nccc2ccccc12 | -1.02 | –
CCc1ccccc1NC(=O)c1ccc2c(c1)CCN2S(C)(=O)=O | 9.03 | –
O=C(COC(=O)c1ccc(F)cc1)Nc1ccc2c(c1)OCO2 | -13.4 | –
CC(C)Oc1ccc(Cc2n[nH]c(=S)n2Cc2ccccc2)cc1Cl | -11.9 | –
NS(=O)(=O)c1ccc(NC(=S)N2CCCC2)cc1 | -3.82 | –
O=C(CN1CCOc2ccccc21)N1CCC(Cc2ccccc2)CC1 | – | 13 µM (active)
O=C(NCC(c1cccnc1)N1CCc2ccccc21)c1cccc(C(F)(F)F)c1 (stereo not drawn) | – | 16.4 µM (active)
O=C(COC(=O)/C=C/c1ccc(OC(F)F)cc1)NC1CCCCC1 | 0.0698 | –
COc1ccccc1CNc1nc2ccc(Cl)cc2n2cnnc12 | 8.74 | –
O=C(Nc1cccc(-n2cnnn2)c1)c1cccnc1 | 0.855 | –
Cc1cc(C)cc(NS(=O)(=O)c2ccc(Oc3ncc(C(F)(F)F)cc3Cl)cc2)c1 | – | 23.1 µM (active)
Cc1cccnc1NC(=O)CSc1nnc(COc2ccc(C(C)C)cc2)n1C | -14 | –

Compound | activity change, negative = growth inhibition [%] | Potency
O=C(c1cccs1)N(Cc1cc2ccccc2[nH]c1=O)CC1CCCO1 (stereo not drawn) | 12.6 | –
Cc1nn(Cc2ccccc2)c(C)c1C(=O)NCCN1C(=O)S/C(=C\c2ccc(F)cc2)C1=O | – | 16.4 µM (active)
CC1=C(C(=O)Nc2cccc(C(=O)NCC(C)c3ccccc3)c2)SCCO1 (stereo not drawn) | – | 16.4 µM (active)
O=C(NCC(c1ccc(Cl)cc1)N1CCOCC1)c1ccccc1F (stereo not drawn) | – | 16.4 µM (active)
COc1ccccc1N1CCN(CCN2C(=O)c3ccccc3C(C)(C)C2=O)CC1 | – | 14.6 µM (active)
O=C(Nc1nccs1)C1CCN(S(=O)(=O)c2ccc(Cl)c(C(F)(F)F)c2)CC1 | -10.5 | –
Cc1nc(N)c(Br)c(C)c1Br | -6.26 | –
O=C(c1cc(-c2ccc(F)cc2)on1)N1CCN(c2ccc(F)cc2)CC1 | 3.72 | –
NNC(=O)c1ccc(Cl)cc1Cl | 2.28 | –
CCN(CC(=O)Nc1cc(Cl)ccc1C)C(=O)CSCc1ccc(C)cc1 | – | 1.3 µM (active)
O=C(NCC(O)c1ccc([N+](=O)[O-])cc1)C1CCCCC1 (stereo not drawn) | -1.64 | –
COc1ccc(NC(=S)NCCNC(C)=O)cc1 | -3.51 | –
Cc1ccc(S(=O)(=O)CCC(=O)OCC(=O)NCCc2ccc(S(N)(=O)=O)cc2)cc1 | 2.06 | –
CC(=O)OCc1cc2cc(C)ccc2[nH]c1=O | -29.4 | –
O=c1[nH]c(-c2cccs2)nc2ccccc12 | -22.6 | –
NC(=O)c1ccc(Nc2ccc3nonc3c2[N+](=O)[O-])cc1 | 0.436 | –
CC1CCCN(S(=O)(=O)c2ccc(-c3ccc(=O)[nH]n3)o2)C1 (stereo not drawn) | -5.64 | –
COc1ccc(N2CCN(C(C)=C3C(=O)c4ccccc4C3=O)CC2)cc1 | -17.9 | –
COC(=O)c1ccc(C)c(NC(=O)C2CC(=O)N(C3CCCC(C)C3C)C2)c1 (stereo not drawn) | -28.8 | –
Cc1cc(C)c(NC(=O)c2cc3sc(Cl)cc3n2C)c(C)c1 | -28.3 | –
CC(NC(=O)c1cccc(S(=O)(=O)N2CCc3ccccc3C2)c1)c1ccco1 (stereo not drawn) | 5.04 | –
COc1cc(/C=N/NC(=O)CCc2n[nH]c(=O)[nH]c2=O)ccc1O | 21.9 | –
CCOc1ccc(C2C3=C(CCCC3=O)N(CC(=O)O)C3=C2C(=O)CCC3)cc1 | 2.38 | –
COc1cccc(/C=C/C(=O)OCC(=O)N2CCN(c3ccccc3)CC2)c1 | -21.8 | –
CCOC(=O)c1c(NC(=O)COC(=O)c2ccc(S(=O)(=O)C(F)F)cc2)sc(C(=O)N(C)C)c1C | -14.4 | –
COc1cccc(NC(=O)CN(C)C(C)C(=O)Nc2ccc(C#N)cc2)c1 (stereo not drawn) | 1.07 | –
